Out of some 5,500 compounds screened, about 2,000 (36%) were called active. Roughly 18% stayed inconclusive and do not appear here. Rule as the data show it: active = normalized growth mostly below about 0.91 (no sharp cut-off); inconclusive = no clear call, values can overlap the other calls; inactive = mostly above about 0.92. The list shows a part of the results.
Assay: chemical genetic growth profiling, strain panel (AID 1159580);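 also: tested at 20 µM; growth read once vehicle control cultures reached saturation at 30 °C; 1 = growth at the plate median or of vehicle wells; lower values mean less growth of the strain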
Details: S. cerevisiae deletion strains, growth OD

Measured: normalized growth

Oc1cc(O)c2c(c1)OC(c1ccc(O)c(O)c1)C(O)C2 (configuration not stated)
inactive: locus YAL013W, strain DEP1, stronger effect = lower value 1 | locus YAL040C, strain CLN3, stronger effect = lower value 1.01 | locus YCL061C, strain MRC1 (second series), stronger effect = lower value 1 | locus YDR150W, strain NUM1, stronger effect = lower value 1.01 | locus YER002W, strain NOP16, stronger effect = lower value 1.03 | locus YGR078C, strain PAC10, stronger effect = lower value 1.01 | locus YMR263W, strain SAP30, stronger effect = lower value 1 | locus YNL153C, strain GIM3, stronger effect = lower value 1.03 | locus YNL175C, strain NOP13, stronger effect = lower value 1.02 | locus YNL197C, strain WHI3, stronger effect = lower value 1.01 | locus YNL224C, strain SQS1, stronger effect = lower value 1.01 | locus YOR083W, strain WHI5 (second series), stronger effect = lower value 1.02

Source: PubChem BioAssay AID1159580 (chemical genetic matrix, 2015)
